Measurements published in PubChem BioAssay AID1159580 (chemical genetic matrix, 2015).
Several values for one entry are separate records, joined by “and”; a condition that tells them apart may be missing. Equal entries are not always repeated. Screen size: about 5,500 compounds; about 2,000 (36%) were called active. Another 18% or so got no clear call; they are omitted. Cut-off read from the data, not from the text of the source: active = normalized growth mostly below about 0.91 (no sharp cut-off); inconclusive = no clear call, values can overlap the other calls; inactive = mostly above about 0.92. This is one part of the list.

Assay: chemical genetic growth profiling, strain panel (AID 1159580);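 note: tested at 20 µM; growth read once vehicle control cultures reached saturation at 30 °C; 1 = growth at the plate median or of vehicle wells; lower values mean less growth of the strain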
Conditions: growth OD

Measured: normalized growth

CC(C)N=C(N)N=C(N)Nc1ccc(Cl)cc1
inactive: S. cerevisiae deletion strains, locus YAL013W, strain DEP1, stronger effect = lower value 1.02 | S. cerevisiae deletion strains, locus YBR021W, strain FUR4, stronger effect = lower value 1.02 | S. cerevisiae deletion strains, locus YBR229C, strain ROT2, stronger effect = lower value 1.01 | S. cerevisiae deletion strains, locus YCL029C, strain bik1, stronger effect = lower value 1.02 | S. cerevisiae deletion strains, locus YDL035C, strain GPR1, stronger effect = lower value 1.01 | S. cerevisiae deletion strains, locus YDL074C, strain BRE1, stronger effect = lower value 1.02 | S. cerevisiae deletion strains, locus YDL101C, strain DUN1, stronger effect = lower value 1.01 | S. cerevisiae deletion strains, locus YDL134C, strain PPH21, stronger effect = lower value 1.01 | S. cerevisiae deletion strains, locus YDL185W, strain tfp1, stronger effect = lower value 1.01 | S. cerevisiae deletion strains, locus YDL192W, strain arf1, stronger effect = lower value 1.01 | S. cerevisiae deletion strains, locus YDR101C, strain arx1, stronger effect = lower value 1.01 | S. cerevisiae deletion strains, locus YDR150W, strain NUM1, stronger effect = lower value 1.02 | S. cerevisiae deletion strains, locus YDR162C, strain NBP2, stronger effect = lower value 1.01 | S. cerevisiae deletion strains, locus YDR318W, strain mcm21, stronger effect = lower value 1.02 | S. cerevisiae deletion strains, locus YDR388W, stronger effect = lower value 1.02 | S. cerevisiae deletion strains, locus YDR502C, strain sam2, stronger effect = lower value 1.01 | S. cerevisiae deletion strains, locus YEL061C, strain CIN8, stronger effect = lower value 1 | S. cerevisiae deletion strains, locus YER110C, stronger effect = lower value 1.02 | S. cerevisiae deletion strains, locus YER155C, strain BEM2, stronger effect = lower value 1.01 | S. cerevisiae deletion strains, locus YER167W, strain BCK2, stronger effect = lower value 1.02 | S. cerevisiae deletion strains, locus YGL078C, strain dbp3, stronger effect = lower value 1.01 | S. cerevisiae deletion strains, locus YGL086W, strain mad1, stronger effect = lower value 1.01 | S. cerevisiae deletion strains, locus YGL248W, strain PDE1, stronger effect = lower value 1.02 | S. cerevisiae deletion strains, locus YGR078C, strain PAC10, stronger effect = lower value 1.01 | S. cerevisiae deletion strains, locus YGR135W, strain pre9, stronger effect = lower value 1 | S. cerevisiae deletion strains, locus YGR229C, strain SMI1, stronger effect = lower value 1.01 | S. cerevisiae deletion strains, locus YGR252W, strain gcn5, stronger effect = lower value 0.986 | S. cerevisiae deletion strains, locus YHR030C, strain SLT2, stronger effect = lower value 1.01 and 1.03 | S. cerevisiae deletion strains, locus YHR079C, strain IRE1 (second series), stronger effect = lower value 1.02 | S. cerevisiae deletion strains, locus YHR079C, strain IRE1, stronger effect = lower value 1 | S. cerevisiae deletion strains, locus YHR094C, strain hxt1, stronger effect = lower value 1.01 | S. cerevisiae deletion strains, locus YHR129C, strain ARP1, stronger effect = lower value 1 | S. cerevisiae deletion strains, locus YHR200W, strain rpn10, stronger effect = lower value 1.02 | S. cerevisiae deletion strains, locus YIL066C, strain RNR3, stronger effect = lower value 1.01 | S. cerevisiae deletion strains, locus YIL073C, strain SPO22, stronger effect = lower value 1.07 | S. cerevisiae deletion strains, locus YIL125W, strain kgd1, stronger effect = lower value 1.01 | S. cerevisiae deletion strains, locus YIR030C, strain dcg1, stronger effect = lower value 1.02 | S. cerevisiae deletion strains, locus YJL095W, strain BCK1, stronger effect = lower value 1.02 and 0.993 | S. cerevisiae deletion strains, locus YJL134W, strain LCB3, stronger effect = lower value 1.01 | S. cerevisiae deletion strains, locus YJL168C, strain set2, stronger effect = lower value 1.02 | S. cerevisiae deletion strains, locus YJL187C, strain SWE1 (second series), stronger effect = lower value 1.01 | S. cerevisiae deletion strains, locus YJR043C, strain POL32, stronger effect = lower value 1.02 | S. cerevisiae deletion strains, locus YJR066W, strain TOR1, stronger effect = lower value 0.987 | S. cerevisiae deletion strains, locus YJR075W, strain HOC1, stronger effect = lower value 1.02 | S. cerevisiae deletion strains, locus YKL009W, strain mrt4, stronger effect = lower value 1.01 | S. cerevisiae deletion strains, locus YKL068W, stronger effect = lower value 1.01 | S. cerevisiae deletion strains, locus YKL085W, strain MDH1 (second series), stronger effect = lower value 1.02 | S. cerevisiae deletion strains, locus YKL085W, strain MDH1, stronger effect = lower value 1.02 | S. cerevisiae deletion strains, locus YKL190W, strain CNB1, stronger effect = lower value 1.01 | S. cerevisiae deletion strains, locus YKR001C, strain vps1, stronger effect = lower value 1.02 | S. cerevisiae deletion strains, locus YLR039C, strain RIC1, stronger effect = lower value 1.05 | S. cerevisiae deletion strains, locus YLR058C, strain SHM2, stronger effect = lower value 1.02 | S. cerevisiae deletion strains, locus YLR102C, strain apc9, stronger effect = lower value 1.02 | S. cerevisiae deletion strains, locus YLR113W, strain HOG1, stronger effect = lower value 0.951 | S. cerevisiae deletion strains, locus YLR262C, strain YPT6, stronger effect = lower value 1.04 | S. cerevisiae deletion strains, locus YLR268W, strain sec22, stronger effect = lower value 1.03 | S. cerevisiae deletion strains, locus YLR330W, strain CHS5, stronger effect = lower value 1.01 | S. cerevisiae deletion strains, locus YLR342W, strain FKS1 (second series), stronger effect = lower value 1.02 | S. cerevisiae deletion strains, locus YLR371W, strain rom2, stronger effect = lower value 1.03 | S. cerevisiae deletion strains, locus YLR418C, strain cdc73, stronger effect = lower value 1.02 | S. cerevisiae deletion strains, locus YML016C, strain PPZ1, stronger effect = lower value 1.01 | S. cerevisiae deletion strains, locus YML032C, strain rad52, stronger effect = lower value 1.02 | S. cerevisiae deletion strains, locus YML124C, strain tub3, stronger effect = lower value 1.01 | S. cerevisiae deletion strains, locus YMR078C, strain ctf18, stronger effect = lower value 1.02 | S. cerevisiae deletion strains, locus YMR223W, strain ubp8, stronger effect = lower value 1.01 | S. cerevisiae deletion strains, locus YMR263W, strain SAP30, stronger effect = lower value 1.01 | S. cerevisiae deletion strains, locus YMR307W, strain GAS1, stronger effect = lower value 1.04 | S. cerevisiae deletion strains, locus YNL067W, strain RPL9B, stronger effect = lower value 1.01 | S. cerevisiae deletion strains, locus YNL128W, strain TEP1, stronger effect = lower value 1.01 | S. cerevisiae deletion strains, locus YNL153C, strain GIM3, stronger effect = lower value 1.01 | S. cerevisiae deletion strains, locus YNL183C, strain NPR1, stronger effect = lower value 0.968 | S. cerevisiae deletion strains, locus YNL233W, strain BNI4, stronger effect = lower value 1.01 | S. cerevisiae deletion strains, locus YNL250W, strain rad50, stronger effect = lower value 1.01 | S. cerevisiae deletion strains, locus YNL271C, strain bni1, stronger effect = lower value 1.01 | S. cerevisiae deletion strains, locus YNL298W, strain CLA4, stronger effect = lower value 1.01 | S. cerevisiae deletion strains, locus YNL307C, strain MCK1, stronger effect = lower value 1.02 | S. cerevisiae deletion strains, locus YNL322C, strain KRE1, stronger effect = lower value 1.01 | S. cerevisiae deletion strains, locus YNR052C, strain pop2, stronger effect = lower value 1.01 | S. cerevisiae deletion strains, locus YOL006C, strain TOP1, stronger effect = lower value 1.02 | S. cerevisiae deletion strains, locus YOL012C, strain htz1 1.92 | S. cerevisiae deletion strains, locus YOL147C, strain pex11, stronger effect = lower value 1.01 | S. cerevisiae deletion strains, locus YOR061W, strain CKA2, stronger effect = lower value 1.01 | S. cerevisiae deletion strains, locus YOR069W, strain VPS5, stronger effect = lower value 1.01 | S. cerevisiae deletion strains, locus YOR136W, strain idh2, stronger effect = lower value 1.02 | S. cerevisiae deletion strains, locus YOR144C, strain elg1, stronger effect = lower value 1.02 | S. cerevisiae deletion strains, locus YOR184W, strain ser1, stronger effect = lower value 1.01 | S. cerevisiae deletion strains, locus YOR231W, strain MKK1, stronger effect = lower value 1.01 | S. cerevisiae deletion strains, locus YOR316C, strain cot1, stronger effect = lower value 1.02 | S. cerevisiae deletion strains, locus YPL055C, strain LGE1, stronger effect = lower value 1.03 | S. cerevisiae deletion strains, locus YPL241C, strain CIN2, stronger effect = lower value 1.01 | S. cerevisiae deletion strains, locus YPL256C, strain CLN2, stronger effect = lower value 1.04 | S. cerevisiae deletion strains, locus YPR119W, strain clb2, stronger effect = lower value 1.01 | S. cerevisiae deletion strains, locus YPR141C, strain kar3, stronger effect = lower value 1.02 | S. cerevisiae deletion strains, locus YPR163C, strain tif3, stronger effect = lower value 1.02 | S. cerevisiae deletion strains, locus YPR167C, strain met16, stronger effect = lower value 1.02 | S. cerevisiae deletion strains, strain wtn01, stronger effect = lower value 1.01 | S. cerevisiae strains, strain wild type, stronger effect = lower value 1.01
